Test results taken from PubChem BioAssay AID1224860 (National Center for Advancing Translational Sciences (NCATS), 2016).
Inconclusive results are not listed. A call without a number means that no potency is given here. Calls of active or inactive are those of the source. The call rests on the fitted dose curve; in most records, active means well fitted cell-killing curve with a large enough effect; inconclusive means small, poorly fitted or top-dose-only effect; inactive means flat fitted curve, though single readings scatter.

assay: Compound cytotoxicity measured by an ATP content assay as a counter-screen for lead compounds in human iPSC derived neural progenitor cells (hNPCs); conditions: human iPSC-derived NPC viability, ATP luminescence; series mostly up to 46.1 µM
Protocol: National Center for Advancing Translational Sciences [NCATS] Johns Hopkins University School of Medicine Florida State University Assay Overview: Many compounds can cause cytotoxicity at high compound concentrations. […] The compound cytotoxicity may also cause side effects or toxicity in human. Thus, the compound cytotoxicity needs to be measured in each cell type and each compound incubation time - same as these in the compound screening assay. The compound cytotoxicity can be measured by cell viability assays such as the ATP content assay. We use an ATP content assay kit for cell viability measurement. It measures ATP content (level) in human iPSC derived neural progenitor cells (hNPCs) using a luminescence readout that is proportional to viable cell numbers. Decrease in the luminescence signal after the compound treatment indicates reduced cell viability and cell death caused by compound treatment.
Assay Protocol Summary: The medium for hNPCs consists of DMEM/F12, N2 supplement (ThermoFisher, Cat.# 17502048), NEAA (ThermoFisher, Cat. # 11140050), 2 ug/ml heparin, 2 uM cyclopamine, and B27 (ThermoFisher, Cat. # 17504044). The ATP content assay kit (PerkinElmer, Cat.# 6016731) was used to determine cell viability. The reagent was reconstituted and prepared as described by the manufacturer. Cells were seeded in 384- or 1536-well assay plates and cultured at 37 C with 5% CO2 for 16 to 20 hours. The typical cell seeding density in the 1536-well plate assay is 350 cells/well in 3 ul medium for hNPCs in the tissue cultured treated/PDL coated plates. Compounds were added to cells and incubated for a specific time such as 6, 24, or 72 hours before addition of the reagent mixture of the ATP content assay kit at 1:1 ratio. After incubation at room temperature for 10 minutes, the luminescence intensity in assay plates was measured using a ViewLux plate reader (PerkinElmer). […] The percentage inhibitions of the decreased cell viability by small molecules were then calculated that indicate compound cytotoxicity.

| Compound | Potency |
| --- | --- |
| CC(C)N[C@@H]1CCn2c(=O)[nH]c3cccc(c32)[C@@H]1O | inactive |
| Cc1ccc([N+](=O)[O-])[c]2c1[O][Hg]2 | 869 nM (active) |
| S=C(SSC(=S)N1CCCCC1)N1CCCCC1 | 245 nM (active) |
| CC(C)[N+](C)(CCC(C(N)=O)(c1ccccc1)c1ccccc1)C(C)C | inactive |
| O=c1c2ccccc2[se]n1-c1ccccc1 | 12300 nM (active) |
| O=C1CCC[C@@H]2[C@H]3CCCN4CCC[C@@H](CN12)[C@@H]34 | inactive |
| COC1(CS(=O)c2ccccc2)CCN(CCc2c[nH]c3ccc(F)cc23)CC1 (stereo not drawn) | inactive |
| Oc1ccc([C@H]2CNCc3c2ccc(O)c3O)cc1O | inactive |
| CN1CC[C@@]2(C)c3cc(OC(=O)Nc4ccccc4)ccc3N(C)[C@@H]12 | inactive |
| COP(=S)(OC)SCN1C(=O)c2ccccc2C1=O | inactive |
| O=C1C=CC[C@@H]2[C@H]3CCCN4CCC[C@@H](CN12)[C@@H]34 | inactive |
| CC(C)[C@H]1C(=O)N[C@H](CO)Cc2c[nH]c3cccc(c23)N1C | inactive |
| CC(O)CN1CCN(CC(=O)[O-])CCN(CC(=O)[O-])CCN(CC(=O)[O-])CC1.[Gd+3] (stereo not drawn) | inactive |
